In the library only some 4.7% were active in any assay of this set; here they are far more common.
TRHR enhancer = allosterically enhances the human TRH receptor; TRHR cells, fluo-8 calcium fluorescence, EC20 TRH enhancement; enhancement, % at 2 µM; actives 0.66% (n = 360,000); in the data active = enhancement above about 30%
Target sequence (P34981 whole entry, looked up): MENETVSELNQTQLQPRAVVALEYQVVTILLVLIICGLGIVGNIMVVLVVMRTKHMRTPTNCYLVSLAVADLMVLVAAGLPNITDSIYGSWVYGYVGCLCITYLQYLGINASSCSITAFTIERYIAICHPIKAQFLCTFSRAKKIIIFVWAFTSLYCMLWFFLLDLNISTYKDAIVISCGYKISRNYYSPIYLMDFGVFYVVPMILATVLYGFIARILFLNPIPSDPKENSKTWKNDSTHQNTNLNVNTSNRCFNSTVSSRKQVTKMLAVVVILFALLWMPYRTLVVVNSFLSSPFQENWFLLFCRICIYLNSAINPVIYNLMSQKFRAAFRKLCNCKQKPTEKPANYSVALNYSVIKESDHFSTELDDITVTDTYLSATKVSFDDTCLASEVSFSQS
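Enhancer read-out: after compound pinning and an initial kinetic agonist-mode read, an EC20 of TRH (10 nM final) was injected and fluo-8 calcium signal (Ex 480/Em 530) followed at 1 s/cycle for 100 cycles in TRHR-expressing cells.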
D1 PAM = enhances dopamine response at the human D1 receptor; potentiation, % at 10 µM; actives 0.036% (n = 360,000); AID 504651; P21728; HEK293 TREx D1 cells, calcium flux, dopamine EC20 potentiation; in the data active = potentiation above about 30%
TRHR agonist = agonists of human TRH receptor; TRHR cells, calcium flux fluo-8, FDSS agonist mode; activation, % at 2 µM; actives 0.18% (n = 360,000)
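Fluo-8-loaded TRHR cells; 10 s baseline, compound added, kinetic Ca2+ fluorescence read 1/s, agonist mode.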
D1 antag = human D1 dopamine receptor antagonism; actives 3.2% (n = 360,000); P21728; activity change, negative = inhibition, % at 10 µM; HEK293 TREx D1 cells, calcium flux, dopamine EC80; hits give low values; in the data active = activity change below about -30%
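Calcium flux readout: force-coupled, inducible Hek293 Trex D1 line, cells induced overnight at 30 C with tetracycline, dye-loaded 30–90 min at RT. Antagonism scored against EC80 dopamine challenge given 180 s after compound.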
D1 ag = agonists of human D1 dopamine receptor | P21728 | HEK293 T-REx D1 cells, calcium flux, agonist mode | activation, % at 2 µM | actives 1% (n = 360,000) | AID 504660
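Agonism was scored from calcium flux recorded over 180 s (1 read/s) after pintool compound addition, following a 10-cycle baseline. Cells were inducible force-coupled HEK293 TREx D1, plated overnight at 30 C and loaded with no-wash calcium dye.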
Numbers stand for hits; - = inactive; . = not tested or not shown; ! = not confirmed by another sample. Rule as the data show it, unless noted: active = activation above about 30%; inactive = the rest.

SMILES	TRHR enhancer	D1 PAM	TRHR agonist	D1 antag	D1 ag
NC(=O)c1ccc(Oc2ccc3c(c2)CCC3)c([N+](=O)[O-])c1	-	-	-	-	-
COc1ccc(N2CCN(CCNC(=O)Nc3ccc(C)c(Cl)c3)CC2)cc1	-	-	-	-	30.6
O=C(COC(=O)c1cc(S(=O)(=O)NCc2ccccc2)ccc1O)c1cc2ccccc2o1	-	-	-	-62.1	-
COc1ccc2oc(C(=O)N3CCN(C(=O)c4ccco4)CC3)c(C)c2c1	-	-	-	-36	-
O=C(O)/C=C1\NC(=O)c2ccccc21	-	-	-	-	-
O=C(Nc1ccc(N2CCOCC2)cc1)C1CCCCN1S(=O)(=O)c1ccccc1 (stereo not given)	-	-	-	-32	-
COc1ccc(C(=O)Nc2cccc(-c3ccc(N4CCOCC4)nn3)c2)cc1	37.2	-	-	-	-
C#CCCc1cocc1/C=[N+](\[O-])c1ccc(C(=O)OCC)cc1	-	-	-	-	-
COc1ccc(CNC(=O)C(C)n2c(=O)cc(C)c3c(C)nn(-c4ccccc4)c32)cc1 (stereo not given)	-	-	-	-53.7	-
CCOC(=O)C1=C(COC(=O)C(CC)c2ccccc2)NC(=O)NC1C (stereo not given)	-	-	-	-36	-
C=CCNC(=O)c1ccc(NC(=O)C2=CSCCO2)cc1	-	-	-	-	-
CN(Cc1ccccc1)C(=O)C1CCN(S(=O)(=O)c2ccc3c(c2)oc(=O)n3C)CC1	-	-	-	-	-
COc1cc(/C=C(\C#N)c2nn(CCO)c(N)c2C#N)cc(OC)c1OC	33	-	-	-	-
CCOc1cccc(-c2c(C(=O)N/N=C(\C)c3cccs3)nnn2-c2nonc2N)c1	-	-	-	-	95
Cc1ccc(-n2c(=O)c3ccccc3n(CC(=O)Nc3cccc(C(F)(F)F)c3)c2=O)cc1	-	-	-	-	-
C/C(=N\NC(=O)c1nnn(-c2nonc2N)c1-c1ccc2c(c1)OCO2)c1cccs1	31	-	-	-	183
O=C(NCC(O)c1ccccc1)c1ccc(Cl)c(S(=O)(=O)N2CCCC2)c1 (stereo not given)	-	-	-	-31	-
CCc1cc(=O)oc2c(C)c(OCC(=O)NCC3CCC(C(=O)O)CC3)ccc12 (stereo not given)	-	-	-	-65.6	-
Cc1ccc(F)cc1CNC(=O)C1CCC(=O)N(CCc2ccccc2)C1 (stereo not given)	-	-	-	-	-
Cc1cc(/C=N/NC(N)=S)c(C)n1-c1ccc(Br)cc1	-	-	-	-49.5	-
Clc1ccccc1-c1ccc2ncnc(NCc3cccs3)c2c1	-	-	-	-41.8	-
O=C(NCC1COc2ccccc2O1)c1ccc(NC(=O)c2ccco2)cc1 (stereo not given)	-	-	-	-30.2	-
Cc1ccc(NC(=O)C(=O)NC2CCCCC2)cc1	-	-	-	-	-
CC(=O)c1ccc(OCc2ccc(C(=O)c3ccccc3)cc2)cc1	-	-	-	-	-
CSc1ccccc1NC(=O)Nc1ccc(F)c(Cl)c1	-	-	-	-32	-
SMILES	TRHR enhancer	D1 PAM	TRHR agonist	D1 antag	D1 ag
CCN(c1ccccc1C(=O)O)S(=O)(=O)c1cccc2nsnc12	-	-	-	-	-
CC(C)Cn1nc(C(=O)Nc2nnc(C3CC3)s2)c2ccccc2c1=O	-	-	-	-	-
CCn1c(C)c(C(C)=O)c(N2CCCCC2)nc1=S	-	-	-	-89.2	-
Cc1nc(C(=O)O)nn1-c1ccc([N+](=O)[O-])cc1	-	-	-	-	-
O=C(c1cc(-c2cccs2)on1)N1CCN(c2ccccc2)CC1	-	-	-	-38	-
CCCc1ccc(OC(C)c2nc(-c3ccc(-n4cccc4)cc3)no2)cc1 (stereo not given)	36	-	-	-	-
Cc1onc(-c2c(F)cccc2Cl)c1C(=O)N1CCc2ccccc21	-	-	-	-	-
COc1ccc(-n2ncc3c(=O)n(CC(C)=O)cnc32)cc1	-	-	-	-34	-
CC(OC(=O)/C(C#N)=C/c1ccc(N(C)C)cc1)C(=O)N(C)c1ccccc1 (stereo not given)	-	-	49	-	70
CC(=O)Nc1ccc(/C=C/c2nc(-c3ccccc3O)n(-c3ccccc3)n2)cc1	-	-	-	-	-
CCOc1ccc(CNC(=O)c2oc3c(c2C)-c2nn(Cc4cccc(Cl)c4)cc2CC3)cc1	-	-	-	-	-
O=C(CNC(=O)c1ccc2ccccc2c1)OC(C(=O)Nc1cc(C(F)(F)F)ccc1Cl)c1ccccc1 (stereo not given)	-	-	-	-	-
Cc1cc(C(=O)N2CCCC(Nc3ccccc3)C2)c2ccc(F)cc2n1 (stereo not given)	-	-	-	-33	-
Cc1nc2c(c(C)nn2-c2ccccc2)c(C)c1CCC(=O)Nc1ccccc1	-	-	-	-	-
CN(C(=O)c1ccncc1)c1nnc(-c2ccccn2)s1	-	-	-	-	-
Cc1ccc(CNC(=O)C2CCCN(S(=O)(=O)c3ccc(-n4cnnn4)cc3)C2)cc1 (stereo not given)	-	-	-	-	-
O=C(COc1ccccc1Cl)Nc1ccc2oc(=O)ccc2c1	-	-	-	-	-
O=c1cc(CSc2nc3ccccc3c(=O)[nH]2)c2ccc(O)cc2o1	-	-	-	-37	-
CCCCCN(C(=O)CCC(=O)OCc1ccc(C(C)C)cc1)c1c(N)n(CCCC)c(=O)[nH]c1=O	-	-	-	-	-
CCOc1ccccc1NC(=O)C(OC(=O)C1CC1)c1ccccc1 (stereo not given)	-	-	-	-	30
CNc1ccc(C(=O)N2CCN(S(=O)(=O)c3ccc4c(c3)OCCCO4)CC2)cc1[N+](=O)[O-]	-	-	-	-	-
COC(=O)CCC(=O)NC1CC(C)(C)Cc2c1cnn2-c1ccc(F)cc1 (stereo not given)	38	-	-	-	-
COc1ccc(OC)c(NC(=O)COC(=O)c2n[nH]c3ccccc23)c1	-	.	-	-38.8	-
COc1ccc2c(c1)[nH]c1c(=O)n(N)cnc12	-	-	-	-	-
CC(NC(=O)Nc1cccc([N+](=O)[O-])c1)(C(F)(F)F)C(F)(F)F	-	-	-	-36	-
SMILES	TRHR enhancer	D1 PAM	TRHR agonist	D1 antag	D1 ag
COc1cc(/C=C(\C#N)C(=O)NCC2CCCO2)ccc1O (stereo not given)	-	-	-	-	-
COC(=O)c1cnn2c1C(=O)N(Cc1cccs1)CC2	34	-	-	-	-
CCOC(=O)C(Cc1ccccc1)NC(=O)CCc1nnc2ccc(N3CCCC3)nn12 (stereo not given)	-	-	-	-	-
COC(=O)c1ccc(NC(=O)c2ccc3nc(C)sc3c2)cc1	-	-	-	-	-
CCn1cc(C(=O)N2CCN(c3cccc(Cl)c3)CC2)c2cc(OC)c(OC)cc2c1=O	-	-	-	-53!	-
CCOCCCNC(=O)CCc1nnc2ccc(N3CCCCC3)nn12	-	-	-	-31	-
COCCN(C(=O)c1ccc(OCC(C)C)cc1)c1c(N)n(Cc2ccccc2)c(=O)[nH]c1=O	-	-	-	-	-
